Screening data as filed in PubChem BioAssay.
EPAC2 antag – EPAC2 (human) antagonism | EPAC2 GEF exchange of Rap1B-BODIPY-GDP, fluorescence | Potency, µM (titrated, usually from 114 µM), without a hit: at the top dose activity, negative = inhibition, actives largely listed as inhibitors | 360,000 compounds, 0.18% hits | AID 720708; further: potency means the concentration at half of the fitted maximal effect; on the % scale 0 is the no-effect control and ±100 the full control effect; nearly all actives have a fitted effect of over 45% in size
Target sequence (Q8WZA2 whole entry, looked up): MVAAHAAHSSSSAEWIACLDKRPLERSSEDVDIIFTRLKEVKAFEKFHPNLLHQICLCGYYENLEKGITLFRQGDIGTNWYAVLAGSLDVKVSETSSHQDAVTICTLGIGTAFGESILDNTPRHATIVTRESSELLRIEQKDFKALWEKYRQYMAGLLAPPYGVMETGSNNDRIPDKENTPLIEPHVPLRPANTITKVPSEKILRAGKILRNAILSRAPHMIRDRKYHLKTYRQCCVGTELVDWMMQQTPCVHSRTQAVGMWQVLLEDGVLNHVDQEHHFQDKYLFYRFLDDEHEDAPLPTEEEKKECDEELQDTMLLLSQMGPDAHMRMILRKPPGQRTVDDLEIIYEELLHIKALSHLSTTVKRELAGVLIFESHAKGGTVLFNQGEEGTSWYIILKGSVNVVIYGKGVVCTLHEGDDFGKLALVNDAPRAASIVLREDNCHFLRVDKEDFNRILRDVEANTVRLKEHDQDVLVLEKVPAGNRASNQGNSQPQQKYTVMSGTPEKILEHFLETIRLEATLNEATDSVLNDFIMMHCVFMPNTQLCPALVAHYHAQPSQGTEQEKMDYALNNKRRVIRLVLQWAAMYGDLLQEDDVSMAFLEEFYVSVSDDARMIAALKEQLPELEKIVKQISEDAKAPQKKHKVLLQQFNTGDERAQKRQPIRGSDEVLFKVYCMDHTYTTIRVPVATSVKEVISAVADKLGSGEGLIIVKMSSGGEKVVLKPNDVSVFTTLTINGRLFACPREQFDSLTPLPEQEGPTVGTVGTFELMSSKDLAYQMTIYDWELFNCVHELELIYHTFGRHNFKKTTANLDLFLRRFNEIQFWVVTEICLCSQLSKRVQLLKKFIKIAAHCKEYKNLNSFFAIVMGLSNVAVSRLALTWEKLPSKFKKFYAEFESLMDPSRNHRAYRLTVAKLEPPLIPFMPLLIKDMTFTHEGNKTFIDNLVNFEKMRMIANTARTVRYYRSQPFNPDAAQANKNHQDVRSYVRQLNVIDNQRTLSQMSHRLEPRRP
EPAC1 agonist – agonists of human EPAC1 | O95398 | EPAC1 agonist qHTS, biochemical assay; response scale: 100% = response to 6.5 mM cAMP | Potency, µM (titrated, usually from 154 µM), for inactives: at the highest dose activation, usual class: activators | 360,000 compounds, 0.073% hits | AID 720707; further: potency means the concentration at half of the fitted maximal effect; nearly all actives have a fitted effect of over 60% in size
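Nucleotide exchange by EPAC1 (100 nM) on Rap1B–BODIPY-GDP (250 nM) in the presence of 50 uM GDP is tracked fluorescently at 480/540 nm over 30 min. Signals are normalized to a 6.5 mM cAMP control.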
LDHA block – LDHA (human) enzyme inhibition | AID 1347041 | P00338 | activity change, % (values are at about 110 or 230 µM) | 480,000 compounds, 0.15% hits | purified LDHA, NADH/diaphorase-resazurin fluorescence; active compounds read low; in the data active means activity change below about -30%; inconclusive means mostly about -25% to -30%;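 further: plate controls were DMSO wells for no effect and wells without enzyme for full effect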
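Human LDH5 (2 nM) was incubated with 0.06 mM NADH and 0.2 mM pyruvate for 5 min at room temperature in Tris pH 7.4. Remaining NADH was coupled through diaphorase/resazurin, and resorufin fluorescence was read at 0 and 20 min.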
EPAC2 ag – agonists of human EPAC2 (RAPGEF4). Q8WZA2. EPAC2 activation, biochemical qHTS; response scale: 100% = 6.5 mM cAMP response. Potency, µM (top dose mostly 154 µM), without a hit: top-dose activation, usual class: activators. 360,000 compounds, 0.079% hits. AID 720711; further: potency means the concentration at half of the fitted maximal effect; nearly all actives have a fitted effect of over 50% in size
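Nucleotide exchange monitored as fluorescence drop when BODIPY-GDP leaves Rap1B. Reaction: 100 nM EPAC2, 250 nM RAP1B-BODIPY-GDP, 50 uM GDP, room temperature, kinetic read over 30 min. Activity expressed relative to 6.5 mM cAMP.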
USP1-UAF1 inh – inhibitors of human USP1/UAF1 deubiquitinase | 390,000 compounds, 0.23% hits | Potency, µM (doses to about 57.1 µM), without a hit: top-dose activity change, negative = inhibition, actives largely listed as inhibitors | O94782 | recombinant USP1/UAF1, Ub-Rhodamine cleavage fluorescence; further: potency means the concentration at half of the fitted maximal effect; on the % scale 0 is the no-effect control and ±100 the full control effect; nearly all actives have a fitted effect of over 60% in size
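1 nM enzyme complex + cpd, 15 min RT; start with Ub-Rho 150nM final; kinetic fluorescence ex 480/em 540, 6 reads q60 s. Buffer 50mM HEPES pH 7.8, 0.5mM EDTA, 0.1 mg/ml BSA, 1mM TCEP, 0.01% Tween-20.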
EPAC1 antag – EPAC1 (human) antagonism | O95398 | EPAC1 GEF assay, Rap1b-BODIPY-GDP exchange fluorescence | Potency, µM (highest dose often 115 µM), for inactives: at the top dose activity change, negative = inhibition, usual class: inhibitors | 360,000 compounds, 0.14% hits | AID 720709;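 further: potency means the concentration at half of the fitted maximal effect; plate controls were vehicle for no effect and positive control for full effect; nearly all actives have a fitted effect of over 50% in size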
* marks the source's active call; other numbers are inactive results; ? = inconclusive; . = no result given; ! = not confirmed by another sample; [ ] = remark or other dose. Shown are actives, neighbours in structure and some others; about 0.56% of the full set was active somewhere. Unless noted, the call rests on the fitted dose curve; in most records, active means well fitted curve in the direction sought with a large enough effect; inconclusive means small, poorly fitted or top-dose-only effect, or another doubt; inactive means no such curve, though single readings can be large; an effect the other way counts as inactive or inconclusive.

SMILES	EPAC2 antag	EPAC1 agonist	LDHA block	EPAC2 ag	USP1-UAF1 inh	EPAC1 antag
Cc1ccc2c(c1)-c1ccccc1C2=O	.	.	5.0	.	.	.
Cc1ccc(-c2nc(CS(=O)CC(=O)N(C)C3CCCCC3)cs2)cc1 (stereo unspecified)	.	.	3.0	.	.	.
CC(C)OC(=O)c1c2c(n3ccccc13)C(=O)c1ccccc1C2=O	-10.2%	-3.7%	18.5	5.4%	28.2µM*	-10.4%
CC(=O)Oc1ccc2c(c1)C(=O)c1ccccc1CO2	-0.9%	2.9%	11.5	9.3%	2.9%	-3.8%
COc1ccccc1NS(=O)(=O)c1cc([N+](=O)[O-])ccc1N/N=C/c1c(C)[nH]c2ccccc12	-0.4%	-0.6%	-3.1	-6.4%	28.2µM*	-2.1%
COC(=O)c1cccc(COc2cc(C(C)=O)ccc2NC(C)=O)c1	.	.	18.2	.	.	.
COC(=O)c1cc(C)nc2c1C(=O)C(=O)C=C2N1CCOCC1	?	-9.2%	6.2	?	1.26µM*	3.55µM*
COc1ccc(OC)c(/C=c2\sc3nc(-c4cccs4)nn3c2=O)c1	204.7%	112µM*	-5.8	100µM*	31.6µM*	-4.4%
COc1cc(CNn2cnnc2)ccc1OCC(=O)NC(C)(C)C	2.3%	3.1%	1.5	10µM*	4.6%	-5.2%
CCOC(=O)c1c(C)sc(-c2c(-c3ccc(OC)c(F)c3)[nH]c3c2c(=O)[nH]c(=O)n3C)c1O	.	.	-4.2	.	22.4µM*	.
COc1cc(OC)cc(C(=O)N2CCC(C(=O)c3ccc4c(c3)OCCO4)CC2)c1	.	.	8.5	.	.	.
COc1ccccc1N(C(C)=O)C1=C(Cl)C(=O)c2ccccc2C1=O	18.4%	5.0%	64.2	26.1%	17.8µM*	-22.7%
COc1ccc(NC(=O)N(C)C[C@@H]2Oc3cc(Br)ccc3S(=O)(=O)N([C@H](C)CO)C[C@H]2C)cc1	1.9%	-13.0%	-35.2*	10.6%	-12.9%	20.1%
COc1cc(/C=N/N2C(=O)CSC2=S)ccc1O	-1.9%	-1.5%	10.3	5.9%	-17.7%	2.9%
COc1ccccc1N(C(=O)CCl)c1cn(C(C)=O)c2ccccc12	?	4.3%	-0.4	9.1%	-6.3%	-2.0%
Cc1ccccc1NC(=O)CSc1nnc(C)c2ccccc12	7.2%	-6.8%	-4.0	-1.4%	-16.2%	1.7%
CCOC(=O)c1c(NC(=O)/C=C/c2ccc3c(c2)OCO3)sc(C)c1CC	10.8%	-13.0%	0.4	6.31µM*	-10.5%	-0.6%
O=C(O)c1cccc(N2C(=O)c3cc([N+](=O)[O-])cc4cc([N+](=O)[O-])cc(c34)C2=O)c1	50.1µM*	-4.4%	11.8	7.2%	-20.0%	-10.0%
O=C1NN(c2ccccc2)C(=O)/C1=C\c1ccc(-c2cc([N+](=O)[O-])ccc2O)o1	79.4µM*	-6.4%	-3.2	-22.5%	-28.1%	-4.4%
CC(NC(=O)c1cc(S(=O)(=O)N2CCOCC2)ccc1N1CCCC1)c1ccc(Cl)c(Cl)c1 (stereo unspecified)	14.5%	56.2µM*	-3.9	6.4%	-22.9%	7.4%
O=C(CSc1ncnc2c1sc1cccc(F)c12)NCCN1CCCCCC1	.	.	-10.9	.	.	.
Cc1oc2cc(OC(=O)c3ccco3)ccc2c(=O)c1-c1ccc(Br)cc1	.	.	-34.1*	.	.	.
COc1cc(/C=C2/NC(=O)NC2=O)cc(Cl)c1OCc1ccc(C(=O)O)cc1	.	.	-14.7	.	.	.
Cc1ccc(S(=O)(=O)/N=C2/NC(=O)/C(=C\c3cc(Br)cc(Br)c3O)S2)cc1	79.4µM*	-2.2%	-12.3	-0.3%	?	?
COC(=O)c1ccc(NC(=O)CCn2c(=O)oc3ccccc32)cc1	12.9%	-17.3%	0.8	-2.0%	-18.3%	-21.6%
SMILES	EPAC2 antag	EPAC1 agonist	LDHA block	EPAC2 ag	USP1-UAF1 inh	EPAC1 antag
COc1cc(CNC(C)(C)C)ccc1OCC(=O)NC(C)(C)C	-1.0%	3.7%	-4.9	11.6%	-5.1%	-37.8%
CCOCCCNc1nc2c(c(=O)n(C)c(=O)n2C)n1Cc1ccccc1Cl	.	.	-19.1	.	.	.
N#C/C(=C\c1ccc(Sc2ccc(Cl)cc2)o1)c1nc2ccccc2[nH]1	36.1%	8.1%	1.9	100µM*	?	7.0%
CSc1nc(NCCN(C)C)c2sc3nc(-c4ccco4)c4c(c3c2n1)CCC4	10.7%	-7.9%	-2.0	16.9%	-23.7%	-7.6%
O=C(Nc1sc2c(c1C(=O)O)CCCCC2)c1ccco1	4.9%	0.0%	-42.1*!	3.2%	-15.2%	-2.8%
N#C/C(=C/c1ccc(N2CCCCCC2)o1)c1cccc(F)c1	-0.6%	12.9%	14.8	15.3%	25.1µM*	-2.3%
Cc1cccc(N2CCN(S(=O)(=O)c3ccc4c(c3)CCN4C(=O)CCC(=O)O)CC2C)c1 (stereo unspecified)	61.4%	56.2µM*	-5.5	12.7%	-13.0%	20µM*
CCOC(=O)/C(=C/c1ccc(N2CCC(c3ccccc3)=N2)cc1)C(C)=O	202.5%	?	2.2	100µM*	4.47µM*	-6.7%
CN1CCc2nc3sc(C(=O)C45CC6CC(CC(C6)C4)C5)c(N)c3cc2C1	50.1µM*	11.8%	-1.6	?	?	-19.3%
COc1ccccc1-c1noc(-c2ccc(NC3CCCC3)c([N+](=O)[O-])c2)n1	.	.	-2.1	.	-5.4%	.
O=C1N/C(=N\S(=O)(=O)c2ccccc2)S/C1=C\c1cc([N+](=O)[O-])ccc1O	-25.2%	-11.8%	-36.4*	-8.9%	?	?
COc1cc(NC(=C(C#N)C#N)C(F)(F)C(F)(F)F)cc(OC)c1	.	.	11.5	.	.	.
Cc1ccc(F)c(CNC(=O)C2(C)CCCN2C(=O)C(C)C)c1F (stereo unspecified)	-3.0%	-15.9%	-6.6	5.7%	.	2.1%
O=C(O)c1ccccc1NS(=O)(=O)c1ccc(NN=Cc2ccccc2F)c([N+](=O)[O-])c1	?	13.0%	-9.5	1.0%	-14.6%	?
COc1ccc(C)cc1NC(=O)N1CCCC1c1cccs1 (stereo unspecified)	.	.	8.4	.	.	.
O=P1(O)Cc2ccccc2-c2ccccc21	-0.6%	8.1%	-6.0	5.1%	6.1%	2.8%
CN1CCCN(Cc2ccccc2C(F)(F)F)CC1	-8.7%	-2.9%	-33.9*	5.8%	-8.1%	1.6%
Cc1cc(Cl)cc(C)c1OCCCCCn1ccnc1	-22.2%	1.3%	-0.5	2.4%	-22.3%	-5.5%
